For 6 compounds, Potency and outcome results are on record in PubChem BioAssay (Tox21).

Test [1] is described as follows: qHTS assay to identify small molecule antagonists of the estrogen receptor alpha (ER-alpha) signaling pathway using the BG1 cell line in the presence of 0.1 nM 17-beta-estradiol - cell viability counter screen (AID 1259241). Further: nearly all actives have a fitted effect of over 40% in size. Further: potency means the concentration at half of the fitted maximal effect. In a few lines: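 In this screen, hormone-deprived VM7Luc4E2 cells were seeded at 4,000 per well, dosed with compound and 0.1 nM estradiol final, and incubated 22 hr at 37C and 5% CO2; fluorogenic live-cell protease signal reported viability.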
(qHTS replaces the single test concentration by a dilution series.)

A short description of test [2]: qHTS assay to identify small molecule antagonists of the androgen receptor (AR) signaling pathway using the MDA cell line in the presence of 0.5 nM R1881 - cell viability counter screen (AID 1259242). Further: nearly all actives have a fitted effect of over 45% in size. Further: potency means the concentration at half of the fitted maximal effect. In a few lines:
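Steps: plate MDA-kb2 cells, rest 5 hr at 37C without CO2; pin in compounds in DMSO; add R1881 to 0.5 nM final; incubate 16 hr; add CellTiter-Fluor, 30 min; read fluorescence.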

For test [3], the target named is Androgen receptor (Homo sapiens) (UniProt P10275). The test can be described thus: qHTS assay to identify small molecule antagonists of the androgen receptor (AR) signaling pathway using the MDA cell line in the presence of 0.5 nM R1881 (AID 1259243). Further: nearly all actives have a fitted effect of over 50% in size. Further: potency means the concentration at half of the fitted maximal effect. In a few lines: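 Stably transfected MDA-kb2 cells express luciferase from an MMTV promoter bearing both AR and GR response elements. Compounds plus 0.5 nM R1881 (final) were incubated 16 hr at 37C without CO2, then luminescence measured.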
Chain of Androgen receptor (Homo sapiens) (P10275 whole entry, looked up): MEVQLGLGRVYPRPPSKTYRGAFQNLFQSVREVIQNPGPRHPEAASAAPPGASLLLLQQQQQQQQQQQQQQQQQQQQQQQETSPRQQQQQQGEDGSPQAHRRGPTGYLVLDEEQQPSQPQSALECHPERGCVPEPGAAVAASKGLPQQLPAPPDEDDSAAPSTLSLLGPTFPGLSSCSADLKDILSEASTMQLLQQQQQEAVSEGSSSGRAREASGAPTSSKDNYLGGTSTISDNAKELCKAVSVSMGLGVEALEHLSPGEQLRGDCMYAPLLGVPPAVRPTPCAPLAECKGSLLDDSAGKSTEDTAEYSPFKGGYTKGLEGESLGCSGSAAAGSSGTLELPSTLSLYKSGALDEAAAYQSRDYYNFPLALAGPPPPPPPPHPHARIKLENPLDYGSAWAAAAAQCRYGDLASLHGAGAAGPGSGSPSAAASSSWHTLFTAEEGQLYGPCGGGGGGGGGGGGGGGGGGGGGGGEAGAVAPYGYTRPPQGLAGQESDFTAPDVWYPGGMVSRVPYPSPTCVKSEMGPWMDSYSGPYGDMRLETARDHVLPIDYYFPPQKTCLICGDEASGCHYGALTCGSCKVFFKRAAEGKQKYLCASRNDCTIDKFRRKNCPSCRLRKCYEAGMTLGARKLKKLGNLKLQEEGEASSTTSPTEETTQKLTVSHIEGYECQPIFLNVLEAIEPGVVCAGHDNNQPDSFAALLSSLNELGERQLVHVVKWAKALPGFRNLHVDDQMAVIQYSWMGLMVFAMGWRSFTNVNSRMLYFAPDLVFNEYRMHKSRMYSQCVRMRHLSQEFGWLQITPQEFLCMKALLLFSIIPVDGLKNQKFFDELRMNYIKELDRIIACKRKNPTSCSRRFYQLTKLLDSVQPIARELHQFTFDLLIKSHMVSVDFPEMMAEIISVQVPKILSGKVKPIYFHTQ

A short description of test [4]: qHTS assay to identify small molecule HDAC inhibitors (AID 1259364).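 Further: wild-type HCT-116 cells with endogenous class I/II HDAC activity; top concentration of the series differs between compounds; nearly all actives have a fitted effect of over 45% in size.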 In a few lines: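 Cells (HCT-116, wild type) are seeded at 1,500 per well, incubated overnight, treated with compound in DMSO for 2 hr, then developed with HDAC-Glo I/II reagent for 30 min at room temperature.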
Test [5] in a line: qHTS assay to identify small molecule HDAC inhibitors - cell viability counter screen (AID 1259365). Further: nearly all actives have a fitted effect of over 50% in size. Further: potency means the concentration at half of the fitted maximal effect. In a few lines: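 Measured quantity is CellTiter-Glo luminescence from wild-type HCT-116 cells after compound incubation of 2hr at 37C, 5% CO2; reagent developed 30min at room temperature.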
The nature of test [6]: qHTS assay to identify small molecule agonists of the sonic hedgehog signaling (Shh) pathway - cell viability counter screen (AID 1259366). Further: nearly all actives have a fitted effect of over 50% in size. Further: potency means the concentration at half of the fitted maximal effect. In a few lines:
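In quantitative high-throughput format, 3T3 Gli1-Luc cells were exposed to compounds for 24hr and multiplexed for viability using CellTiter-Fluor, incubated 1hr at 37C before the fluorescence read.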

The nature of test [7]: qHTS assay to identify small molecule antagonists of the sonic hedgehog signaling (Shh) pathway - cell viability counter screen (AID 1259367). Further: nearly all actives have a fitted effect of over 55% in size. Further: potency means the concentration at half of the fitted maximal effect. A digest of the protocol:
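Tox21 library chemicals were tested on a Gli1-Luc NIH/3T3 clone (2,000 cells/well) stimulated by conditioned medium; viability was quantified as fluorescence from CellTiter-Fluor reagent added at 23 hr.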

Test [8] is described as follows: qHTS assay to identify small molecule agonists of the sonic hedgehog signaling (Shh) pathway (AID 1259368; calls by dose curve;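 further: NIH/3T3-derived 3T3Gli1-Luc cells carrying a stable Gli1-driven firefly luciferase reporter; series mostly up to about 92 µM; nearly all actives have a fitted effect of over 15% in size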). A digest of the protocol: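 Cells of a mouse NIH/3T3 clone stably expressing luciferase under the Gli1 transcriptional response element are exposed to test chemicals for 24 hr at 37 C. Pathway activation is detected as a rise in luminescence.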
Test [9] in a line: qHTS assay to identify small molecule antagonists of the sonic hedgehog signaling (Shh) pathway (AID 1259369; calls by dose curve; further: nearly all actives have a fitted effect of over 45% in size; further: potency means the concentration at half of the fitted maximal effect). In a few lines:
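Cells are plated and held 4hr at 37 C, compounds (DMSO) are pinned in, conditioned medium is added to stimulate the pathway, and after 24hr luciferase reagent is added for 30min before luminescence is read.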

For test [10], the target named is Estrogen receptor beta (Homo sapiens) (UniProt Q92731). The experiment in a line: qHTS assay to identify small molecule antagonists of the estrogen receptor beta (ER-beta) signaling pathway (AID 1259378; active means well fitted inhibition curve with a large enough effect in the signal ratio in the repeat runs, not every such curve was filed as active; the % refers to the signal ratio; further: potency means the concentration at half of the fitted maximal effect). A digest of the protocol: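 ER-beta-UAS-bla HEK293T cells in 2% charcoal-stripped FBS medium treated with compound plus 1nM final 17-beta-estradiol for 16 hr at 37C. Beta-lactamase reporter read by FRET substrate fluorescence after 2 hours at room temperature.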
Chain of Estrogen receptor beta (Homo sapiens) (Q92731 whole entry, looked up): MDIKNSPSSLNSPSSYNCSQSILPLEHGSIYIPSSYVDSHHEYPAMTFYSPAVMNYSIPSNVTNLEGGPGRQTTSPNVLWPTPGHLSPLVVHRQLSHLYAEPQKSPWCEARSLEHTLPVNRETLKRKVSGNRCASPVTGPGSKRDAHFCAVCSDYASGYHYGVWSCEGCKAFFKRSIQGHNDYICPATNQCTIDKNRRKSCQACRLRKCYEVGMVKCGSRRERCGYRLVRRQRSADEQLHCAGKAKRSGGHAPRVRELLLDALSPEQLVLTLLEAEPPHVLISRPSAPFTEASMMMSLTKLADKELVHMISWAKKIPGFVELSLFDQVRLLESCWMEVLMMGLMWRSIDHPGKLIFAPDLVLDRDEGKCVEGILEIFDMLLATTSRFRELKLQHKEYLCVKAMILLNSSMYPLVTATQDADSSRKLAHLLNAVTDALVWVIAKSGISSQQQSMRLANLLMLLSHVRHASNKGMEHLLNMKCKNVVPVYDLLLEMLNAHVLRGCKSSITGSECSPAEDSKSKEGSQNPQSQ

Test [11] in a line: qHTS assay to identify small molecule agonists of the androgen receptor (AR) signaling pathway in the presence of an antagonist - cell viability counter screen (AID 1259379). Further: nearly all actives have a fitted effect of over 25% in size. Further: potency means the concentration at half of the fitted maximal effect. A digest of the protocol:
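Cytotoxicity is assessed by CellTiter-Fluor in MDA-kb2 cells carrying an MMTV-driven luciferase reporter. Cells receive 3.0uM nilutamide plus compounds at 15 concentrations and incubate 16 hr at 37C without CO2 before fluorescence reading.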

A short description of test [12]: qHTS assay to identify small molecule agonists of the estrogen receptor beta (ER-beta) signaling pathway - cell viability counter screen (AID 1259380). Further: nearly all actives have a fitted effect of over 30% in size. Further: potency means the concentration at half of the fitted maximal effect. In a few lines:
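Cytotoxicity is measured in parallel with the reporter screen: after 16 hr compound exposure at 37C and a 2 hr LiveBLAzer step, CellTiter-Glo is added to the same ER-beta-UAS-bla HEK293T wells and luminescence read after 30 min.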

Test [13] deals with Androgen receptor (Homo sapiens) (UniProt P10275). The test can be described thus: qHTS assay to identify small molecule agonists of the androgen receptor (AR) signaling pathway in the presence of an antagonist (AID 1259381; calls by dose curve; further: nearly all actives have a fitted effect of over 15% in size). A digest of the protocol:
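Agonist-mode confirmation screen: human MDA-kb2 cells stably expressing luciferase under an MMTV promoter bearing AR and GR response elements, co-treated with 3.0uM nilutamide (final). Luminescence measured after 16hr compound incubation.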

Test [14] can be described thus: qHTS assay to identify small molecule antagonists of the estrogen receptor beta (ER-beta) signaling pathway - cell viability counter screen (AID 1259382). Further: nearly all actives have a fitted effect of over 55% in size. Further: potency means the concentration at half of the fitted maximal effect. A digest of the protocol:
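Cytotoxicity counter screen multiplexed with the beta-lactamase antagonist assay: GripTite HEK293T ER-beta-bla cells were treated 16 hr with test chemicals in the presence of 1nM 17-beta-estradiol, and viability was measured by CellTiter-Glo.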

In test [15] the target is Estrogen receptor (Homo sapiens) (UniProt P03372). The experiment in a line: qHTS assay to identify small molecule agonists of the estrogen receptor alpha (ER-alpha) signaling pathway in the presence of an antagonist (AID 1259383; calls by dose curve; further: top concentration of the series differs between compounds; nearly all actives have a fitted effect of over 15% in size). In a few lines:
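Agonist-mode confirmation in the presence of the ER antagonist ICI-182,780 at 10.0nM final. Breast-derived VM7Luc4E2 reporter cells were exposed to compounds for 22hr, and ERE-driven luciferase was quantified by luminescence.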

Test [16] can be described thus: qHTS assay to identify small molecule agonists or antagonists of the thyroid stimulating hormone receptor (TSHR) signaling pathway - wild type cell line counter screen (AID 1259384; calls by dose curve). A digest of the protocol:
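Wild-type Hek293 cells, 800/well, 18 h at 37C, then compound with Ro20-1724 for 30 min RT. cAMP by HTRF (cAMP-d2/anti-cAMP cryptate), 1 h RT, fluorescence read. 15 concentrations, triplicates.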

In test [17] the target is Estrogen receptor beta (Homo sapiens) (UniProt Q92731). The experiment in a line: qHTS assay to identify small molecule agonists of the estrogen receptor beta (ER-beta) signaling pathway (AID 1259377; active means well fitted activation curve with a large enough effect in the signal ratio in the repeat runs, not every such curve was filed as active; the % refers to the signal ratio). In a few lines: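 Reporter cells (HEK293T, ER-beta-UAS-bla) receive compounds or DMSO after a 6 hr pre-incubation. They then incubate 16 hr at 37C/5% CO2, and fluorescence from LiveBLAzer B/G substrate is measured after 2 hours at room temperature.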

For test [18], the target named is Thyrotropin receptor (Homo sapiens) (UniProt P16473). The test can be described thus: qHTS assay to identify small molecule antagonists of the thyroid stimulating hormone receptor (TSHR) signaling pathway (AID 1259385; calls by dose curve; further: nearly all actives have a fitted effect of over 20% in size; further: potency means the concentration at half of the fitted maximal effect). A digest of the protocol: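 TSHR-HEK293 cells (800/well) plated 18 h, then compounds with Ro20-1724 and TSH at 1.5 ng/mL final, 30 min at room temperature. cAMP quantified by HTRF (cAMP-d2/anti-cAMP-cryptate, 1 h); 15 concentrations in triplicate.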
Chain of Thyrotropin receptor (Homo sapiens) (P16473 whole entry, looked up): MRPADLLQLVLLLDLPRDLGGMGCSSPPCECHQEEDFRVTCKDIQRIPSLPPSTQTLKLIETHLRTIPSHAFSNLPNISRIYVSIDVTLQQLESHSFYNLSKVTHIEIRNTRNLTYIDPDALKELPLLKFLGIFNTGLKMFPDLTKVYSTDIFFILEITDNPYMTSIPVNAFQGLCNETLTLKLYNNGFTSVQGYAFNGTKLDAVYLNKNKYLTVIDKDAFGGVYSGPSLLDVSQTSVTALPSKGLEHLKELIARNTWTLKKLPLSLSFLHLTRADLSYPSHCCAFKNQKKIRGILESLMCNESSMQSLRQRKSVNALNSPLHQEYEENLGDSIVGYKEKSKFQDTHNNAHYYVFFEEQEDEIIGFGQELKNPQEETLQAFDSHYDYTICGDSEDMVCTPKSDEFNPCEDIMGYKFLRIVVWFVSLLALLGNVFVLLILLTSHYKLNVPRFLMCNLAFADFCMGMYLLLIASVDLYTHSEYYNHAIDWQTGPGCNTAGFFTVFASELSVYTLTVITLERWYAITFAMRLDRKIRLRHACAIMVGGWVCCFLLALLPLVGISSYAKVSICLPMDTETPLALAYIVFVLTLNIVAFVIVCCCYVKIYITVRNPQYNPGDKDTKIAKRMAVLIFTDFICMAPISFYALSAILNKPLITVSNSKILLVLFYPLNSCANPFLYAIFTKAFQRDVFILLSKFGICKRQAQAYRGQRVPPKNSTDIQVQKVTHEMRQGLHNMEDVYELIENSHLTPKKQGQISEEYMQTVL

Records with an inconclusive call do not appear. Some structures have more than one record in an assay (separate samples or runs), and their calls can disagree. Active and inactive are the calls of the source. Unless noted, the call rests on the fitted dose curve; in most records, active means well fitted curve in the direction sought with a large enough effect in the repeat runs; inconclusive means weak or mixed curves; inactive means no such curve, though single readings can be large; an effect the other way counts as inactive or inconclusive.

Chain of Estrogen receptor (Homo sapiens) (P03372 whole entry, looked up): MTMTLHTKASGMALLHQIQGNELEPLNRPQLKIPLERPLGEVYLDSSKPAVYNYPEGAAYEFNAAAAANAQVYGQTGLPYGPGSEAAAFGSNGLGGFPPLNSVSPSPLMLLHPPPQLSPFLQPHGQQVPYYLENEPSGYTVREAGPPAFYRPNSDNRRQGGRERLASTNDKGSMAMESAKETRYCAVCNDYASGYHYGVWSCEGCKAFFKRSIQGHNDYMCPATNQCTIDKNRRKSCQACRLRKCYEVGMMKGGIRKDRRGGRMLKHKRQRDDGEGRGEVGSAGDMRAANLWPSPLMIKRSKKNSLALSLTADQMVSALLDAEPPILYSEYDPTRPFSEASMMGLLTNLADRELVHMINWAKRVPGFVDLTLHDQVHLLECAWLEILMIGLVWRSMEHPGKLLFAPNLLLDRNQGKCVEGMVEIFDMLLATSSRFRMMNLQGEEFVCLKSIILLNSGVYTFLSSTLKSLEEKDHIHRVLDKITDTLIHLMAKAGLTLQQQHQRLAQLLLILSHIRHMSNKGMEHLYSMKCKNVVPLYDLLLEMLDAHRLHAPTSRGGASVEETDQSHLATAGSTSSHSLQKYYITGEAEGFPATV

For `ON=C1CCCC1`, the Potency result in test [1], in test [2], in [4], in [5], in test [6] and in test [7] was “inactive” throughout. Moreover, the Potency entry in test [8], in test [9], in test [10], in [11], in test [13] and in test [14] was “inactive” in each case. Further, in [15], the Potency entry is “inactive”. The Potency in test [3] was 63.3 µM (active); in test [12], 35.6 µM (active). In test [16], the compound was called inactive.
On to `CCCCCOc1ccccc1/C(=C\SC)n1ccnc1`, for which the Potency entry in [1], in test [2], in [4], in [5], in [6] and in [7] was “inactive” each time. Besides, the Potency result in test [8], in [9], in test [17], in [11], in [13] and in test [15] was “inactive” each time. Also, the Potency in [3] is 21.1 µM (active); in test [10], 10.6 µM (active); in test [12] it was 23.7 µM (active); in test [14], 29.8 µM (active). In test [16], the outcome was inactive.
On to `O=S1(=O)CC(Cl)(Cl)C(Cl)(Cl)C1`, for which the Potency in test [1] is 21.7 µM (active); in test [2] it was 21.7 µM (active); in test [3] it was 5.45 µM (active); in test [5], 48.6 µM (active); in [6], 1.37 µM (active); in test [7], 2.17 µM (active). The Potency in [9] was 0.344 µM (active); in test [10], 4.86 µM (active); in test [11], 21.7 µM (active); in [12], 9.69 µM (active); in test [14], 9.69 µM (active); in [18] it was 48.6 µM (active). Besides, the Potency entry in [4], in test [8], in test [17], in test [13] and in [15] was “inactive” in each case. The compound was called inactive in test [16].
For the compound `Cc1c(C)c2c(c(C)c1O)CCC(C)(COc1ccc(CC3SC(=O)NC3=O)cc1)O2` (stereo not given), the Potency entry in [1], in test [2], in test [4], in [5], in test [6] and in test [7] was “inactive” each time. In addition, the Potency result in test [8], in test [11], in test [13], in test [14], in test [15] and in test [18] was “inactive” each time. In addition, the Potency is 54.5 µM (active) and inactive in test [3]; 11.9 µM (active) in test [12]. For the same compound, the result in test [16] was inactive.
Consider `CCN(Cc1cccnc1)C(=O)c1cccc(Cl)c1[C@]1(C)C(=O)N(Cc2ccc(OC)cc2OC)c2ccc(Cl)cc21`, for which the Potency entry in [1], in [2], in test [4], in [5], in [8] and in test [17] was “inactive” each time. In addition, the Potency entry in [13], in test [14], in test [15] and in test [18] was “inactive” throughout. The Potency in test [3] is 57.1 µM (active); in test [9] it was 28.6 µM (active); in test [10], 8.07 µM (active). In test [16], the compound was classed as inactive.
`C1CCCC1`: the Potency entry in test [1], in [2], in test [4], in test [5], in test [6] and in [7] was “inactive” in each case. The Potency entry in test [8], in test [9], in test [17], in [10], in test [11] and in test [12] was “inactive” throughout. In addition, the Potency result in test [14] and in test [18] was “inactive” throughout. In test [16], the outcome was inactive.
